Experimental data from PubChem BioAssay.
For some assays here: Results with a measured potency or affinity are listed apart. Activity calls are given as the source filed them. Unless noted, the rule behind the calls is not given here.

Columns and labels:
[1] = antimalarial activity against Dd2 strain (AID 2302;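 active = growth inhibition above 50% at the single 2 µM test dose, taken to imply half-maximal potency below 2 µM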;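 note: 0% = DMSO untreated growth and 100% = chloroquine plus artemisinin killed control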); conditions: P. falciparum Dd2 in RBCs, LDH growth readout, 72 h; at 2 µM; stronger effect = higher value
[2] = HepG2 cytotoxicity, primary screen, cytotoxicity control for P. falciparum antimalarial project, cell-based, ATP luminescence (AID 2303;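 active = inhibition above 50%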;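 note: 0% = DMSO wells and 100% = digitonin-killed cells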); conditions: HepG2 viability, 24-48 h, at 10 µM, stronger effect = higher value
[3] = target: L-lactate dehydrogenase (Plasmodium falciparum (isolate CDC / Honduras)) (UniProt Q27743); test: PfLDH activity inhibition – cell lysate, 3D7 strain, counter-screen for P. falciparum growth inhibition project (AID 2304);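 note: 0% = vehicle and 100% = reference inhibitor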; conditions: P. falciparum 3D7 crude extract, LDH APAD/NBT absorbance; at 2 µM; stronger effect = higher value
[4] = inhibition of 3D7 malaria parasite growth – strain 3D7 (AID 2306);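 note: 0% = DMSO wells and 100% = chloroquine plus artemisinin control wells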; conditions: P. falciparum 3D7 erythrocytic growth, LDH absorbance, 72 h; at 2 µM; stronger effect = higher value
[5] = target: Calcium-dependent protein kinase 1 (Plasmodium falciparum (isolate 3D7)) (UniProt P62344); test: PfCDPK1 kinase inhibitors, biochemical, TCAMS library (AID 1159585; cut-off not given, nearly all actives have IC50 up to about 0.98 µM;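 note: inhibitors leave more ATP so luminescence rises with inhibition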); conditions: recombinant PfCDPK1, Kinase-Glo ATP depletion luminescence
[6] = target: Plasmodium falciparum protein kinase 6 (PK6, PF3D7_1337100) (UniProt Q8IDW1); test: PfPK6 kinase inhibitors, biochemical, TCAMS library (AID 1159586); conditions: recombinant PfPK6, Kinase-Glo ATP depletion luminescence
[7] = target: Protein kinase 7 (PK7), Plasmodium falciparum 3D7 (PF3D7_0213400) (UniProt Q7YTF7); test: inhibition of Plasmodium PK7 catalytic activity – biochemical, TCAMS antimalarial set, Kinase-Glo luminescence (AID 1159587); conditions: recombinant PfPK7, Kinase-Glo ATP depletion luminescence
[8] = target: Calcium-dependent protein kinase 4 (Plasmodium falciparum (isolate 3D7)) (UniProt Q8IBS5); test: PfCDPK4 kinase inhibitors, biochemical, TCAMS library (AID 1159588; cut-off not given, nearly all actives have IC50 up to about 0.91 µM); conditions: recombinant PfCDPK4, Kinase-Glo ATP depletion luminescence
Sequence of Calcium-dependent protein kinase 4 (Plasmodium falciparum (isolate 3D7)) (Q8IBS5 whole entry, looked up): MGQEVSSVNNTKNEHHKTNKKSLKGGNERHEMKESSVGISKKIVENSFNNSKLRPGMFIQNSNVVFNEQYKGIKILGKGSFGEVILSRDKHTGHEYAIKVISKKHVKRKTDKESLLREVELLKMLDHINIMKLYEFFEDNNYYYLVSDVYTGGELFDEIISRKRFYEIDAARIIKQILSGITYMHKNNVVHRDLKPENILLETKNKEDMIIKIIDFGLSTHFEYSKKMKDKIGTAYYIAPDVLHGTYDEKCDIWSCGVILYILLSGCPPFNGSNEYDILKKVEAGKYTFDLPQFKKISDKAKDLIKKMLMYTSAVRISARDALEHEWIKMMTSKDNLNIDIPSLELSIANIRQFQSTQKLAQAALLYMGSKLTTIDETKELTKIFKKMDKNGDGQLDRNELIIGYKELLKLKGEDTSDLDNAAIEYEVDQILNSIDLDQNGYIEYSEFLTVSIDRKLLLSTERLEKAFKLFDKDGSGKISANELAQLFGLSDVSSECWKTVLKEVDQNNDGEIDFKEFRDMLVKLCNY

Sequence of L-lactate dehydrogenase (Plasmodium falciparum (isolate CDC / Honduras)) (Q27743 whole entry, looked up): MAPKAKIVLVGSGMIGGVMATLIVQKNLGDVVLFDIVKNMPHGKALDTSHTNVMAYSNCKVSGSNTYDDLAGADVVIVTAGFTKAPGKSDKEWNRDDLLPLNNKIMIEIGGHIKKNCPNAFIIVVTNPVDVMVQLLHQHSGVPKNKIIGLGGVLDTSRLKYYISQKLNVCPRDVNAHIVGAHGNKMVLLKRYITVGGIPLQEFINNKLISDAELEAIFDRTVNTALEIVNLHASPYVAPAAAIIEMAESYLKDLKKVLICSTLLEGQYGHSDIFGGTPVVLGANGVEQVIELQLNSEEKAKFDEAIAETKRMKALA
Sequence of Protein kinase 7 (PK7), Plasmodium falciparum 3D7 (PF3D7_0213400) (Q7YTF7 1-343): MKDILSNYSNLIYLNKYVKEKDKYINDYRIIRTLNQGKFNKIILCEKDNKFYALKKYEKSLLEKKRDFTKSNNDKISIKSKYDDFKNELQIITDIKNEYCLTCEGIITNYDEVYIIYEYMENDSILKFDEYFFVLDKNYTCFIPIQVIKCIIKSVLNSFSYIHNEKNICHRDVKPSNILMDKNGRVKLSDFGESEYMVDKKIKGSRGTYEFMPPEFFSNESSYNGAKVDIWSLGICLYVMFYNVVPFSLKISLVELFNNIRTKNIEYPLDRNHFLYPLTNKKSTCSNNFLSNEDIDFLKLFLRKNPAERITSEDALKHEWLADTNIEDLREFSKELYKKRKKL
Sequence of Plasmodium falciparum protein kinase 6 (PK6, PF3D7_1337100) (Q8IDW1 1-305): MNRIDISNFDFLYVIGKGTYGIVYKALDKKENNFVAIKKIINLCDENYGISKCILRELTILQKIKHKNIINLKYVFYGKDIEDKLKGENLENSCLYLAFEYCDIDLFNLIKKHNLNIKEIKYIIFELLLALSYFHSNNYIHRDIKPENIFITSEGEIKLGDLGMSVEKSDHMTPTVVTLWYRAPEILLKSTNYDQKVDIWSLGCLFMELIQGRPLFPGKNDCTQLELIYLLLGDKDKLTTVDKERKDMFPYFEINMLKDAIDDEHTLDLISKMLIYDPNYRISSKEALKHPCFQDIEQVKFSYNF
Sequence of Calcium-dependent protein kinase 1 (Plasmodium falciparum (isolate 3D7)) (P62344 whole entry, looked up): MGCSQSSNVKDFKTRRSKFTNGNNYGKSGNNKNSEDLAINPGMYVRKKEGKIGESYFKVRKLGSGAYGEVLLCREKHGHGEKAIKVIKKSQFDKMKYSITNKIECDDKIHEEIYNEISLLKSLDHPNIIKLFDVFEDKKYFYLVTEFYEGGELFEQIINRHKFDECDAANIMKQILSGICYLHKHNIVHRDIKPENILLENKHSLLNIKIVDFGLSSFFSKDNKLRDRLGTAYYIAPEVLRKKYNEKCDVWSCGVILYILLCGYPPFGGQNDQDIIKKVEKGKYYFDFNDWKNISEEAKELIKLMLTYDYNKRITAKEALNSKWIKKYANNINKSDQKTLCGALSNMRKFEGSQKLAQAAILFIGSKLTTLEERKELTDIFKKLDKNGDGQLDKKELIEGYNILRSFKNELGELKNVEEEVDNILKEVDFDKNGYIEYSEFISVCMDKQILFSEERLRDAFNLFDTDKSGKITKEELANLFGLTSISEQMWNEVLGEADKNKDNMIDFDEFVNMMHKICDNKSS

OC(Cn1ccnc1)(c1ccc(Cl)cc1Cl)C1CCCCC1 (stereo not given)
active: growth inhibition [1] 58% | growth inhibition [4] 98%
inactive: inhibition [2] 7% | inhibition [3] 7% | outcome [5] | outcome [6] | outcome [7] | outcome [8]

CC(C)NC[C@@H](O)[C@H](Cc1ccccc1)NC(=O)c1cc2c3c(c1)c(C(C)C)cn3CCS(=O)(=O)N2C
active: growth inhibition [1] 99% | growth inhibition [4] 98%
inactive: inhibition [2] 5% | inhibition [3] -3% | outcome [5] | outcome [6] | outcome [7] | outcome [8]

Cc1ccccc1C1CCN(C2CCC(NC(=O)c3ccc4c(c3)-c3nocc3C(C)O4)CC2)CC1 (stereo not given)
inactive: growth inhibition [1] 37% | inhibition [3] 4% | outcome [5] | outcome [6] | outcome [7] | outcome [8]
active: inhibition [2] 68% | growth inhibition [4] 88%

NCc1ccc(CNCc2ccc(-c3ccc(-c4nc5ccc(F)cc5[nH]4)cc3)cc2)cc1
active: growth inhibition [1] 99% | growth inhibition [4] 100%
inactive: inhibition [2] 12% | inhibition [3] -3% | outcome [5] | outcome [6] | outcome [7] | outcome [8]

O=C(/C=C/c1ccc(Cl)c(Cl)c1)NC1CCC(CN2CCC(c3nc4ccccc4n3CCCO)CC2)CC1 (stereo not given)
inactive: growth inhibition [1] 28% | inhibition [2] 28% | inhibition [3] -5% | outcome [5] | outcome [6] | outcome [7] | outcome [8]
active: growth inhibition [4] 99%

COc1ccc2ncc(F)c(CCN3C[C@H](CNCc4ccc(F)cc4)[C@H](O)C3)c2n1
active: growth inhibition [4] 93%
inactive: growth inhibition [1] 21% | inhibition [2] 38% | inhibition [3] -1% | outcome [5] | outcome [6] | outcome [7] | outcome [8]

Cc1ccc(Nc2nc(NN=Cc3cccc(O)c3)nc(Nc3ccc([N+](=O)[O-])cc3)n2)cc1C
inactive: inhibition [2] -2% | inhibition [3] 5% | outcome [5] | outcome [6] | outcome [7] | outcome [8]
active: growth inhibition [1] 69% | growth inhibition [4] 101%

c1cc(CNCCc2ccncc2)cc(-c2cccc(-c3nc4ccccc4[nH]3)c2)c1
active: growth inhibition [1] 88% | growth inhibition [4] 100%
inactive: inhibition [2] 21% | inhibition [3] 1% | outcome [5] | outcome [6] | outcome [7] | outcome [8]

CCNC(C)(C)CN(Cc1ccc(-c2ccc(C(F)(F)F)cc2)cc1)C(=O)Cn1c(SCc2ccc(F)cc2)nc(=O)c2c1CCC2
inactive: inhibition [3] 2% | outcome [5] | outcome [6] | outcome [7] | outcome [8]
active: growth inhibition [1] 94% | inhibition [2] 99% | growth inhibition [4] 95%

COc1cc(NC(=O)c2sc(-c3ccc(Cl)cc3)cc2NC(=O)N2CCCC2)ccc1OCCN1CCCC1
active: growth inhibition [1] 61% | growth inhibition [4] 101%
inactive: inhibition [2] 22% | inhibition [3] 0% | outcome [5] | outcome [6] | outcome [7] | outcome [8]

Cc1cc(CN2CC[C@H](NC(=O)c3ccc(Cl)c(Cl)c3)C2)ccc1OCCCN(C)C
active: growth inhibition [4] 99%
inactive: growth inhibition [1] 35% | inhibition [2] 41% | inhibition [3] 0% | outcome [5] | outcome [6] | outcome [7] | outcome [8]

CCc1cn2c3c(cc(C(=O)N[C@@H](Cc4ccccc4)[C@H](O)CNC4CCCCC4)cc13)N(CC)S(=O)(=O)CC2
active: growth inhibition [1] 98% | growth inhibition [4] 98%
inactive: inhibition [2] 8% | inhibition [3] -5% | outcome [5] | outcome [6] | outcome [7] | outcome [8]

NC(=O)c1ccc(C(=O)Nc2cccc(-c3cccc(-c4nc5ccc(C(F)(F)F)cc5[nH]4)c3)c2)cc1
active: inhibition [2] 63% | growth inhibition [4] 100%
inactive: growth inhibition [1] 36% | inhibition [3] -5% | outcome [5] | outcome [6] | outcome [7] | outcome [8]

Cc1cccc2[nH]c(-c3cccc(-c4ccc(NC(=O)C5CC(=O)Nc6ccccc65)cc4)c3)nc12 (stereo not given)
active: growth inhibition [1] 56% | growth inhibition [4] 87%
inactive: inhibition [2] 15% | inhibition [3] 3% | outcome [5] | outcome [6] | outcome [7] | outcome [8]

Cc1cc(Cc2ccc(S(=O)(=O)c3cc4c(cc3O)CCN(C)CC4)cc2)ccc1Cl
active: growth inhibition [4] 96%
inactive: growth inhibition [1] 12% | inhibition [2] 7% | inhibition [3] 0% | outcome [5] | outcome [6] | outcome [7] | outcome [8]

CCOc1ccc(C(Cc2ccccc2)NC(=O)c2cccnc2)cc1OCC (stereo not given)
inactive: inhibition [2] -21% | inhibition [3] 5% | outcome [5] | outcome [6] | outcome [7] | outcome [8]
active: growth inhibition [1] 98% | growth inhibition [4] 100%

Cc1cc(C2CCN(CCCCNC(=O)c3ccc(NC(=O)c4ccc(Cl)cc4)cc3)CC2)c(C)cc1OCc1nccn1C
active: growth inhibition [1] 98% | growth inhibition [4] 100%
inactive: inhibition [2] 18% | inhibition [3] -2% | outcome [5] | outcome [6] | outcome [7] | outcome [8]

CCOc1ccc2c(NN=Cc3cccc(OC)c3OC)cc(C)nc2c1
inactive: inhibition [2] 4% | inhibition [3] 3% | outcome [5] | outcome [6] | outcome [7] | outcome [8]
active: growth inhibition [1] 85% | growth inhibition [4] 102%

CCCCCCn1c(Sc2ccc(C#N)c([N+](=O)[O-])c2)nnc1-c1ccc(Cl)cc1
inactive: growth inhibition [1] 48% | inhibition [2] 23% | inhibition [3] 0% | outcome [5] | outcome [6] | outcome [7] | outcome [8]
active: growth inhibition [4] 93%

NC(=O)C1CCN(Cc2cccc(-c3cccc(-c4nc5ccc(F)cc5[nH]4)c3)c2)CC1
inactive: growth inhibition [1] 7% | inhibition [2] 15% | inhibition [3] 3% | outcome [5] | outcome [6] | outcome [7] | outcome [8]
active: growth inhibition [4] 100%

Cc1ccc(F)c(CN2CCC(N3CC(c4ccccc4)(c4ccccc4)OC3=O)CC2)c1Cl
inactive: inhibition [2] 11% | inhibition [3] -4% | outcome [5] | outcome [6] | outcome [7] | outcome [8]
active: growth inhibition [1] 89% | growth inhibition [4] 95%

CC(Cc1ccc(CN(CC(N)=O)Cc2ccc(CC(C)NCCc3cccc(Cl)c3)cc2)cc1)NCCc1cccc(Cl)c1 (stereo not given)
active: growth inhibition [1] 68% | growth inhibition [4] 95%
inactive: inhibition [2] 26% | inhibition [3] 2% | outcome [5] | outcome [6] | outcome [7] | outcome [8]

CCCc1cc(C(=O)N[C@@H](Cc2ccccc2)[C@H](O)CNC(C)(C)c2cccc(OC)c2)c(F)c(N2CCCC2=O)c1
active: growth inhibition [1] 98% | growth inhibition [4] 98%
inactive: inhibition [2] 7% | inhibition [3] 0% | outcome [5] | outcome [6] | outcome [7] | outcome [8]

Nc1ccc(-c2nc3ccc(Oc4ccc5nc(-c6ccc(N)cc6)[nH]c5c4)cc3[nH]2)cc1
active: growth inhibition [1] 99% | growth inhibition [4] 100%
inactive: inhibition [2] 18% | inhibition [3] 7% | outcome [5] | outcome [6] | outcome [7] | outcome [8]

O=C(Nc1cc(Cl)ccc1O)c1cc(-c2ccccc2O)no1
active: growth inhibition [1] 79% | growth inhibition [4] 95%
inactive: inhibition [2] -7% | inhibition [3] 2% | outcome [5] | outcome [6] | outcome [7] | outcome [8]

Clc1ccc(C=NNc2ccnc3ccccc23)cc1
inactive: inhibition [2] 5% | inhibition [3] 1% | outcome [5] | outcome [6] | outcome [7] | outcome [8]
active: growth inhibition [1] 97% | growth inhibition [4] 100%

c1ccc(CNCc2ccc(-c3cccc(-c4nc5ccccc5[nH]4)c3)cc2)cc1
active: growth inhibition [1] 78% | inhibition [2] 55% | growth inhibition [4] 101%
inactive: inhibition [3] -2% | outcome [5] | outcome [6] | outcome [7] | outcome [8]

c1ccc2c(NCCCCCCCCNc3ccnc4ccccc34)ccnc2c1
active: inhibition [2] 57% | growth inhibition [4] 101%
inactive: growth inhibition [1] 35% | inhibition [3] -1% | outcome [5] | outcome [6] | outcome [7] | outcome [8]

COc1ccc2ncc(Cl)c(NCC3(O)CCC(NCc4ccc5c(n4)NC(=O)CS5)CC3)c2n1 (stereo not given)
inactive: growth inhibition [1] 31% | inhibition [2] 39% | inhibition [3] -3% | outcome [5] | outcome [6] | outcome [7] | outcome [8]
active: growth inhibition [4] 96%

O=C(Cc1cccc2ccccc12)N1CCc2cc3nccc(N4CCN5CCC[C@H]5C4)c3cc21
active: growth inhibition [1] 99% | growth inhibition [4] 101%
inactive: inhibition [2] 3% | inhibition [3] 2% | outcome [5] | outcome [6] | outcome [7] | outcome [8]

CC(C)NCc1cccc(-c2ccc(-c3nc4ccc(C(F)(F)F)cc4[nH]3)cc2)c1
inactive: inhibition [2] 7% | inhibition [3] -6% | outcome [5] | outcome [6] | outcome [7] | outcome [8]
active: growth inhibition [1] 96% | growth inhibition [4] 99%

Cc1nnc2c(NC(=O)NC3CCCC3)cc3cc(-c4ccc(CN(C)C)cc4)ccc3n12
inactive: growth inhibition [1] 37% | inhibition [3] -2% | outcome [5] | outcome [6] | outcome [7] | outcome [8]
active: inhibition [2] 100% | growth inhibition [4] 100%

CCN1CCN(c2cc(C)c3cc(NC(=O)c4cccc(C(F)(F)F)c4)ccc3n2)CC1
active: growth inhibition [1] 85% | growth inhibition [4] 101%
inactive: inhibition [2] 24% | inhibition [3] 0% | outcome [5] | outcome [6] | outcome [7] | outcome [8]

O=C(/C=C/c1ccc(Cl)c(Cl)c1)NCCCCCCN1CCCN(C(=O)Nc2ccc(Cl)c(C(F)(F)F)c2)CC1
active: growth inhibition [4] 101%
inactive: growth inhibition [1] 24% | inhibition [2] 25% | inhibition [3] -4% | outcome [5] | outcome [6] | outcome [7] | outcome [8]

COc1ccc(NC(=O)c2ccc3cc4ccccc4cc3c2)cc1N1CCN(C)CC1
inactive: growth inhibition [1] 29% | inhibition [2] 38% | inhibition [3] 1% | outcome [5] | outcome [6] | outcome [7] | outcome [8]
active: growth inhibition [4] 86%

CS(=O)(=O)CCNCc1nc(-c2ccc3c(Nc4ccc(Oc5ccccn5)cc4)ccnc3c2)cs1
active: growth inhibition [1] 89% | growth inhibition [4] 100%
inactive: inhibition [2] 9% | inhibition [3] -1% | outcome [5] | outcome [6] | outcome [7] | outcome [8]

Cc1cc(CN2CCC(Nc3ncc(-c4ccsc4)c4nc(C(F)(F)F)ccc34)CC2)no1
inactive: inhibition [2] 8% | inhibition [3] -3% | outcome [5] | outcome [6] | outcome [7] | outcome [8]
active: growth inhibition [1] 67% | growth inhibition [4] 81%

CCCc1ccc(NC(=O)c2cccc(CN3CCCN(Cc4cccc(O)c4)CC3)c2)cc1
inactive: growth inhibition [1] 40% | inhibition [2] 15% | inhibition [3] -2% | outcome [5] | outcome [6] | outcome [7] | outcome [8]
active: growth inhibition [4] 97%

COc1cc2ncnc(Nc3ccc(OCc4ccccc4)c(C(F)(F)F)c3)c2cc1OC
active: growth inhibition [1] 78% | growth inhibition [4] 101%
inactive: inhibition [2] 8% | inhibition [3] 3% | outcome [5] | outcome [6] | outcome [7] | outcome [8]

Clc1ccc(CNc2ccnc(NCCc3coc4ccccc34)n2)c(Cl)c1
inactive: growth inhibition [1] 39% | inhibition [2] 26% | inhibition [3] -3% | outcome [5] | outcome [6] | outcome [7] | outcome [8]
active: growth inhibition [4] 86%
